Laboratory results: PubChem BioAssay (NCATS)
Results filed as inconclusive are left out. Entries that show only a call come without a potency. Unmarked numbers belong to inactive results. Calls of active or inactive are those of the source. Calls come from the whole dose curve; as a rule, active = well fitted curve in the direction sought with a large enough effect; inconclusive = small, poorly fitted or top-dose-only effect, or another doubt; inactive = no such curve, though single readings can be large; an effect the other way counts as inactive or inconclusive.

Legend:
[1] = target: Rap guanine nucleotide exchange factor 3 (Homo sapiens) (UniProt O95398); assay: Confirmatory qHTS for antagonist of cAMP-regulated guanine nucleotide exchange factor 3 (EPAC1) (AID 1645880); details: EPAC1 Rap1B-BODIPY-GDP exchange, fluorescence; activity, negative = inhibition: at 115 µM (top of the series); note: nearly all actives have a fitted effect of over 55% in size; note: potency is the fitted concentration of half-maximal effect
Sequence of Rap guanine nucleotide exchange factor 3 (Homo sapiens) (O95398 whole entry, looked up): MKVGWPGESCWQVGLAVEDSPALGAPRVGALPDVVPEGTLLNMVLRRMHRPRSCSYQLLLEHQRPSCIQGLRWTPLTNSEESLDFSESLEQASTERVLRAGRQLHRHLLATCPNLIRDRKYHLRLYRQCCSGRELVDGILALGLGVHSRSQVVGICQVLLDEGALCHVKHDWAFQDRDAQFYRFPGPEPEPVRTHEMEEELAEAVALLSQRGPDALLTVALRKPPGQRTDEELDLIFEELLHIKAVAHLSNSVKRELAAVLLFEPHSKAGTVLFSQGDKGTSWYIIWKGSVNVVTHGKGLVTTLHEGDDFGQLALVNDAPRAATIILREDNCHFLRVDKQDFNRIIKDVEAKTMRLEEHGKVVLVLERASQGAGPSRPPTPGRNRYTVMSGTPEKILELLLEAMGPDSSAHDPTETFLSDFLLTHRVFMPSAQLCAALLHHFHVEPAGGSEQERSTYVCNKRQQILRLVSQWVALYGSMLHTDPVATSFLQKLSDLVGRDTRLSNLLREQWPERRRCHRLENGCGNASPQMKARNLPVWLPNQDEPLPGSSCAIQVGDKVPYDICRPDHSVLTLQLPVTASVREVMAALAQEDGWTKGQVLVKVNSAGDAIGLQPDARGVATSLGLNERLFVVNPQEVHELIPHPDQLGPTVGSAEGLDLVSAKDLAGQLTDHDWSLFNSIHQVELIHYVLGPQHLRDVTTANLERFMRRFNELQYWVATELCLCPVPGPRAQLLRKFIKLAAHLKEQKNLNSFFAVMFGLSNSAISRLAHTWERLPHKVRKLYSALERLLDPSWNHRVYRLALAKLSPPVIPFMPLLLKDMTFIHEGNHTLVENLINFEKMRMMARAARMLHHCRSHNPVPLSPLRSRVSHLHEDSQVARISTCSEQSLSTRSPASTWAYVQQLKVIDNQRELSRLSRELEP
Method in brief: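 Nucleotide exchange uses 100 nM EPAC1, 250 nM RAP1B-BODIPY-GDP and 50 uM GDP, with compounds in a concentration-titration series. After 5 min at room temperature, fluorescence (480 nm ex/540 nm em) is read every 5 min for 30 min. Data are normalized to control ATA and DMSO.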

[2] = target: Rap guanine nucleotide exchange factor 3 (Homo sapiens) (UniProt O95398); assay: Confirmatory qHTS for agonist of cAMP-regulated guanine nucleotide exchange factor 3 (EPAC1) (AID 1645881); note: nearly all actives have a fitted effect of over 75% in size; note: potency is the fitted concentration of half-maximal effect;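 for activation: EPAC1 catalysed release of BODIPY-GDP from Rap1B seen as fluorescence loss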
[3] = target: Rap guanine nucleotide exchange factor 4 (Homo sapiens) (UniProt Q8WZA2); assay: Confirmatory qHTS for agonist of cAMP-regulated guanine nucleotide exchange factor 4 (EPAC2) (AID 1645884);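 note: nucleotide exchange releases bodipy-GDP from Rap1 and this lowers its fluorescence; nearly all actives have a fitted effect of over 65% in size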; note: potency is the fitted concentration of half-maximal effect
Sequence of Rap guanine nucleotide exchange factor 4 (Homo sapiens) (Q8WZA2 whole entry, looked up): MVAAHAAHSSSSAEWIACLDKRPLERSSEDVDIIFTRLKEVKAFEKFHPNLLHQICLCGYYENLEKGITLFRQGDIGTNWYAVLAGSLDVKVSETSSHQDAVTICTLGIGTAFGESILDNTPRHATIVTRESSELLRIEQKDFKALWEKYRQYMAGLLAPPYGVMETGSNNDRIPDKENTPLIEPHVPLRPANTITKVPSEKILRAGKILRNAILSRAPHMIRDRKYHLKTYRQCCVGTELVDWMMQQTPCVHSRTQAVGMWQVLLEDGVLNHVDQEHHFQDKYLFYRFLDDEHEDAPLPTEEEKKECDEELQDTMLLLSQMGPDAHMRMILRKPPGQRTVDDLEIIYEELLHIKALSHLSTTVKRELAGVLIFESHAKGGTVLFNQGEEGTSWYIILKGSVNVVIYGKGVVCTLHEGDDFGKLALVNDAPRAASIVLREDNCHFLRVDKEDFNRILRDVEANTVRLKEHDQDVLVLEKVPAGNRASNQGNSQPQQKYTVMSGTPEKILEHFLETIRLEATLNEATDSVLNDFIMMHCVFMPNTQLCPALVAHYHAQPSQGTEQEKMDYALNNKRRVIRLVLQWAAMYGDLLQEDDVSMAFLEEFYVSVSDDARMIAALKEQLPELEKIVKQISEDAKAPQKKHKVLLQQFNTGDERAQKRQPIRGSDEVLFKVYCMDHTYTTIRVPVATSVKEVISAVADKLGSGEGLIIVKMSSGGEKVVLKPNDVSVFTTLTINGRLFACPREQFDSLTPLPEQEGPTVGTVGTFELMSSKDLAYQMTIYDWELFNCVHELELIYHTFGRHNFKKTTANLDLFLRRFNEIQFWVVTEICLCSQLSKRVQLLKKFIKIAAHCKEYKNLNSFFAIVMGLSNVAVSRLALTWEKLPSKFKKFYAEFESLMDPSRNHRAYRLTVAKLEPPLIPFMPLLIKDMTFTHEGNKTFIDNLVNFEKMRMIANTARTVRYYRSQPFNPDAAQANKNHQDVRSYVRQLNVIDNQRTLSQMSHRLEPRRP

[4] = target: Rap guanine nucleotide exchange factor 3 (Homo sapiens) (UniProt O95398); assay: Counterscreen qHTS for antagonist of cAMP-regulated guanine nucleotide exchange factor 3 (EPAC1) (AID 1645888);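 note: fluorescence loss as bound BODIPY-GDP is released from Rap1B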
Method in brief: (§1)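 Rap1B–BODIPY-GDP (250 nM) with 50 uM GDP; compounds pin-transferred to 9.74 nM–152 uM final (activator) or from 7.32 nM upwards (inhibitor). Fluorescence Ex/Em 480/540 nm read at 5 and 30 min, then after adding cAMP or buffer, at room temperature.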

[5] = target: Rap guanine nucleotide exchange factor 3 (Homo sapiens) (UniProt O95398); assay: Counterscreen qHTS for agonist of cAMP-regulated guanine nucleotide exchange factor 3 (EPAC1) (AID 1645889); note: nearly all actives have a fitted effect of over 40% in size; note: potency is the fitted concentration of half-maximal effect
Method in brief: as §1

SMILES	Potency [1]	Potency [2]	Potency [3]	Potency [4]	Potency [5]	activation [3]	activity change, negative = inhibition [4]	activation [5]
CCOC(=O)c1c(NC(=O)/C=C/C(=O)O)sc(C)c1-c1ccc(C(C)(C)C)cc1	42.6 µM (active)	inactive	inactive	inactive	inactive			
CCOc1ccc(C(=O)NCC(=O)Nc2ncccc2C)cc1OCC	inactive	inactive	inactive	inactive	inactive			
CC(=O)Nc1scc(-c2ccccc2)[n+]1-c1ccc(C)cc1	inactive	inactive				11.2% [at 17.1 µM, percent relative to cAMP agonist control]	-4.14% [at 30.8 µM]	4.92% [at 30.8 µM]
O=C(COc1ccccc1Br)Nc1ccccc1C(F)(F)F	inactive	inactive	inactive	inactive	inactive			
Cc1ncc(CO)c2c1Oc1nc(-c3ccccc3F)nc(SCC(=O)N(C)c3ccccc3)c1C2	30.1 µM (active)	inactive	inactive	inactive	inactive			
CCOc1ccc(Br)cc1S(=O)(=O)Nc1ccc(S(=O)(=O)Nc2cc(C)on2)cc1	19 µM (active)	inactive	inactive	inactive	inactive			
COc1ccc(C2=CC(=O)OC3(CCCCC3)O2)cc1	inactive	inactive				5.5% [at 17.1 µM, percent relative to cAMP agonist control]	-23.4% [at 30.8 µM]	7.07% [at 30.8 µM]
Cc1ccc(S(=O)(=O)N2[C@@H](c3cccc(Cl)c3)C(C(=O)O)=CC[C@H]2c2ccc(Cl)c(Cl)c2)cc1	67.5 µM (active)	inactive	inactive	inactive	inactive			
CCOC(=O)C1CCCCN1Cc1cccc(Oc2ccccc2)c1 (stereo not given)	inactive	inactive				6.17% [at 17.1 µM, percent relative to cAMP agonist control]	-24.9% [at 30.8 µM]	29% [at 30.8 µM]
O=S(=O)(c1ccc(Cl)cc1Br)N1CCCCC1	inactive	inactive				12.1% [at 17.1 µM, percent relative to cAMP agonist control]	-6.37% [at 30.8 µM]	10.6% [at 30.8 µM]
O=C1c2ccccc2S(=O)(=O)c2cc(N3CCC(C(=O)N4CCCCC4)CC3)ccc21	inactive	89.1 µM (active)	100 µM (active)	inactive	56.2 µM (active)			
O=C(CCCN1C(=O)/C(=C/c2ccccc2)SC1=S)Nc1ccccc1O	inactive	inactive	inactive	inactive	inactive			
CCCC(=O)NCCCc1nc2ccccc2n1C	inactive	inactive	inactive	inactive	inactive			
O=C1C=C(c2ccccc2Oc2ccccc2)C[C@@H](c2ccc(F)cc2)C1	inactive	inactive	inactive	inactive	inactive			
O=C1c2cccc3cccc(c23)N1Cc1cccc(F)c1	inactive	inactive				7.33% [at 17.1 µM, percent relative to cAMP agonist control]	-7.63% [at 30.8 µM]	26.6% [at 30.8 µM]
CCCCCN(C(=O)CCC(=O)OCC(=O)N1CCC(C)CC1)c1c(N)n(CCCC)c(=O)[nH]c1=O	inactive	inactive	inactive	inactive	inactive			
